To fix the notation:
T1: UNK ZnF1-3 (human, UniProt Q9C0B0 31-174)
T1 sequence: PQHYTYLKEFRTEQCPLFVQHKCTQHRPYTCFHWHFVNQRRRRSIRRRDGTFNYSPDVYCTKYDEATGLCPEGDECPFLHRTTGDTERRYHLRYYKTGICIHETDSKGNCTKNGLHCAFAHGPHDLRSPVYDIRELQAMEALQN

B1: chr7:140404665:140404666:+_ENSG00000090266_ENST00000247866|hu_hu|hu_hu_hu_mus_False|1_108 (ssRNA)
RNA: GGGAGUUCUACAGUCCGACGAUCUGCGUACAGAGUGCCAGAGAGUUUACAGUGUCAGUCCUCGUCAUCAGGAGGGAUUCCCAGUUCUUCAUCUGUCCACUGUGAAGGAUCUGGAUAUGAAAAGUGACCCAGCACAGCUUCUGACAACAGAGGAUUGAGCAUCA
B2: chr1:39494447:39494448:+_ENSG00000168653_ENST00000372967|hu_mus|hu_hu_hu_mus_False|78_108 (ssRNA)
RNA: GGGAGUUCUACAGUCCGACGAUCGCAUCGACCAGCCUUCUUAUAGGGCUGUUCUGCACUCUGGAUUAUAAAGUGCCGGUCCAGGCUGAUGCCCAGCUUUUUCUGUAUGUCAAGGAAAGGCAUGGCUCUGCAGUGCCCUUGUCACAACAGAGGAUUGAGCAUCA
B3: 114145877_114145997_1367_3pUTR_ENSMUSG00000033545_ENSMUST00000095176|mouse|control|control (ssRNA)
RNA: GGGAGUUCUACAGUCCGACGAUCUUUGCAGUGGACAAUGUCUGUUCCACAGGCCACUACUUAGUGAUUCUUCCCUUUCAGAACCGAGUCUCUGAGAGGUGAGGGAGGUGAGGCUGCUGUAGAGCCUGGCUGGGGGCGCCUCUGCAACAGAGGAUUGAGCAUCA
B4: chr7:130337358:130337359:+_ENSMUSG00000052707_ENSMUST00000094053|mus_mus|FALSE|FALSE (ssRNA)
RNA: GGGAGUUCUACAGUCCGACGAUCACAAGAUUUUUUGACCGGGGAACUGGUUUCCUGAGAACCAUGCUCUUUGAUUUAGGACAGGAAUAGAAAACAGAAGAACAUGGCCAACUGCUGCUCUUUUCCCAGAGAUAGAAGCGUCUUCAACAGAGGAUUGAGCAUCA
B5: chr2:165877891:165877892:+_ENSMUSG00000027678_ENSMUST00000088095|mus_mus|motif|central (ssRNA)
RNA: GGGAGUUCUACAGUCCGACGAUCGAACCUCUGGAUACAUCUUCGGAUUAUGUCUUCAAAGCCAGGCCUCAUGGAAGAUCGGAGUGAGUUUGUAUCUAUAUUGACAACCUUUCCGGAAAGGUCAUGUCUGGUAAUAAAGCUCUCCAACAGAGGAUUGAGCAUCA
B6: chr19:7500544:7500545:-_ENSMUSG00000024758_ENSMUST00000025667|mus_mus|FALSE|FALSE (ssRNA)
RNA: GGGAGUUCUACAGUCCGACGAUCACAGACACGUACACAAUUUCAUUAGUAAUUUUUUCAUCUCUACGAGUCUUUGUUUAAAAAAACAAAACCGAAAAAACCCUCUCAUGUAACACAGAAACCUUUCCAAUUAUUUUAACACAGCAACAGAGGAUUGAGCAUCA
B7: chr3:32586495:32586496:-_ENSG00000144635_ENST00000273130|hu_hu|FALSE|FALSE (ssRNA)
RNA: GGGAGUUCUACAGUCCGACGAUCUUUCUGUAAAGAAUCCAAAGCAGUCCAAGGCUUUGACAUGUCAACAACCAGCAUAACUAGAGUAUCCUUCAGAGAUACGGCAUCCAGUGAAAAUUUAAGGAGGCCUUUGUGAUAUAGGUCCAACAGAGGAUUGAGCAUCA
B8: chr13:100193591:100193592:-_ENSMUSG00000052727_ENSMUST00000064762|mus_mus|motif|central (ssRNA)
RNA: GGGAGUUCUACAGUCCGACGAUCUUAAACCCUCAGAGUAAAAGAGCAGUGCGAAACAUACGCUUUACAGACGAAAAUAAACGGAAAUGUAAAUUUUGAAAUAAAUAACUAACAUAGAAAAUAAAAUGAGGUCAUUGUUCACUACAACAGAGGAUUGAGCAUCA
B9: chr13:100193591:100193592:-_ENSMUSG00000052727_ENSMUST00000064762|mus_mus|FALSE|FALSE (ssRNA)
RNA: B8 RNA with G82U, G83A
B10: 44559432_44560298_1111_3pUTR_ENSMUSG00000032096_ENSMUST00000034607|mouse|control|control (ssRNA)
RNA: GGGAGUUCUACAGUCCGACGAUCACAUUUGGAUGCGUCUGUAGCUGCACCCCUUUCUUAUCUUCAUUUUCUACAUGAAGACGAAUCCGGCCAAAUUUGUCAUCUGAGAUCCUAAGCAUGAUCAUGCCAUGCAACUCCAUAUUCCAACAGAGGAUUGAGCAUCA
B11: chr15:55677894:55677895:-_ENSG00000260916_ENST00000569205|hu_mus|motif|central (ssRNA)
RNA: GGGAGUUCUACAGUCCGACGAUCGGAACAUUCUAGAGUCAGUCCACAGUUGUCACUGGCUGUGGCAGAAUUCACGAUCUCGGUAUCAGAACCCUCAUGAUUGAUGACAGUCCAGCCACAAGAUGAGUCGCUGUCGCUGGAACUCAACAGAGGAUUGAGCAUCA
B12: chr5:133537698:133537699:-_ENSG00000113575_ENST00000481195|hu_mus|FALSE|FALSE (ssRNA)
RNA: GGGAGUUCUACAGUCCGACGAUCGCUCUCGUGAUUCCCUCGGAGUAUGGUGAUGCGCUCUCGGUAACGAACCUUAAGAGCUACAAGCAGUGUAACUGUUUCAACAGAGUAAUAUCCUCUGUCCACAUAGUCUCCCAUAAACAGCAACAGAGGAUUGAGCAUCA
B13: chr7:129114946:129114947:-_ENSMUSG00000034951_ENSMUST00000057576|mus_hu|motif|central (ssRNA)
RNA: GGGAGUUCUACAGUCCGACGAUCAUCAACAAGCAUCAUUAAGCUGUUCUGCAUACCUGUUAGCUUGGCAGAAAUCACAGCGGUGUCCUGAGUCUUAAAUGUCUCCUCAAUAUCGGCGCUCAACGUGCUCCACUUAUCUGCUUCCAACAGAGGAUUGAGCAUCA
B14: chr2:179515052:179515053:+_ENSMUSG00000000305_ENSMUST00000000314|mus_hu|mus_mus_mus_hu_False|28_108 (ssRNA)
RNA: GGGAGUUCUACAGUCCGACGAUCGCUUUCCCGCGCAGUCACCGUGAACGCCACCUGCUCGGAGGGGACCUGCAGCUCCCGGGUGGCGAAGACUGUCCCAUCUGCCCCGACUUUGAAGUCCAUGCUGUUGGUCUCAUAUUGUGUCAACAGAGGAUUGAGCAUCA
B15: chr1:109605286:109605287:-_ENSG00000197780_ENST00000461096|hu_mus|hu_hu_hu_mus_True|58_108 (ssRNA)
RNA: GGGAGUUCUACAGUCCGACGAUCAAGAACAAUAACAACAUUCAGUAACCUCUUUAAAUGCAAUUAUCCUUAUUAUAAACUAAGGGCAAUAAUAAUUUAAUACCGUAAGUGAACUACACACAAAGCCUGAACCGCGAAAAUGGUCAACAGAGGAUUGAGCAUCA
B16: chr22:38881817:38881818:-_ENSG00000100201_ENST00000396821|hu_mus|motif|central (ssRNA)
RNA: GGGAGUUCUACAGUCCGACGAUCUAAUUAUAGACUGGAUCUUUUGGGUGGGCAGAAGAAACCUGGCAGUGAAAUUUUAACGGUCUGCAUUAAAAAAAGAUAAACCGUAAUGGUUGAGAAAAGAAAAAAUAAAAAUGAAAAGGUCAACAGAGGAUUGAGCAUCA
B17: chr22:38881817:38881818:-_ENSG00000100201_ENST00000396821|hu_mus|FALSE|FALSE (ssRNA)
RNA: B16 RNA with G81U, G82A
B18: 110384571_110384691_763_CDS_ENSG00000138802_ENST00000265175|human|control|control (ssRNA)
RNA: GGGAGUUCUACAGUCCGACGAUCUCCUGAAAGACUUUGCUGCUGGUGGUGCUGUUGUGAUGGUAGAGGUGGAAGUGGCGAUGGAUGGCUGAUAGCUGUAUUUUGACCAGAGAAUGAAUUAUCUUUAACUGGCCUAACAGUCGGCAACAGAGGAUUGAGCAUCA
B19: 65775431_65775551_264_CDS_ENSG00000116675_ENST00000371069|human|control|control (ssRNA)
RNA: GGGAGUUCUACAGUCCGACGAUCCACUCUCUGCUUGCCGCCAACCCCGCCGCUUCCCGCACUUAAGUCCCCGUUACUGUCCACCAGCUGCAAAGAUUCAUAACCAUCGUUGCUGGUCUUUUUCCGGUAGCUCCCGAGGAGGCUCAACAGAGGAUUGAGCAUCA
B20: chr4:42581876:42581877:-_ENSG00000124406_ENST00000264449|hu_hu|FALSE|FALSE (ssRNA)
RNA: GGGAGUUCUACAGUCCGACGAUCGCCACCAUAGUUUAGAUUGAGAUACCAGUCUUUUCCAGAAUGCCUUCGAUUCCAAAUGGCUGAGCCCACAGAACAGACAAGAGACAUGGCAAUUAAGAUACAAAAUAAAAUCAAAAUUUGCAACAGAGGAUUGAGCAUCA
B21: chr21:34924512:34924513:+_ENSG00000159140_ENST00000381679|hu_mus|motif|central (ssRNA)
RNA: GGGAGUUCUACAGUCCGACGAUCAGAUGACAUCAUGGAACGUUCUGCAGCAUAGGACAUCAUCAUAGAACGUCUAGAUGCGGACAUCAAGGGUCUAGGUGCUAACCUGUAUGGCCUAGGUGCUAUCCUAUAGGACCUGGGUGCCAACAGAGGAUUGAGCAUCA
B22: 122452171_122453414_3711_CDS_ENSMUSG00000034602_ENSMUST00000073792|mouse|control|control (ssRNA)
RNA: GGGAGUUCUACAGUCCGACGAUCUCGGUCCAGUAGAUGAAAGAGUACCUUCCAAAUAACGGUGUGCCAGGUGGAGUGCUGCAGCAGGGUCCCGUGCGCUCCGAUCGUGGAGAACAGGGUCUGCCCUGCGCUCUUCCUCACGGCCAACAGAGGAUUGAGCAUCA

The source of these data is paper PMC12136788.

Numbering of substitutions follows the chain as printed. The full ranking holds about 24,000 sequences; the median of “enrichment r” is about 0.99, and the highest 2% start at about 3.7. The list comes from a sample in which the highest values are over-represented; it also holds similar and randomly drawn sequences.

The experiment concerns the target T1, UNK ZnF1-3. The experiment in a line: nsRBNS (natural sequence RNA bind-n-seq); RBNS binding buffer (assumed for nsRBNS): 25 mM Tris pH 7.5, 150 mM KCl, 3 mM MgCl2, 0.01% Triton X-100, 500 ug/ml BSA, 20 U/ml SUPERase-In, 4 C; UNK is unkempt and MSI1 is Musashi-1; names of the RNAs are library labels; protein concentration not given here; high values mean tight binding.
Regarding B1, the binding signal stood at 1.16 enrichment R.

Regarding B2, the binding signal was 1 enrichment R. The result for B3 reads 0.695 enrichment R; that for B4, 0.987 enrichment R; that for B5, 0.788 enrichment R. Next, B6: 1.21 enrichment R; B7: 1.74 enrichment R. Molecule B8 returned a binding signal of 4.73 enrichment R. Take B9: the binding signal stood at 5.86 enrichment R. For B10, the binding signal came out at 0.578 enrichment R. The result for B11 reads 0.495 enrichment R; that for B12, 0.691 enrichment R. Next, B13: 0.781 enrichment R. The result for B14 reads 0.727 enrichment R; that for B15, 1.22 enrichment R. Take B16: the binding signal turned out to be 8.6 enrichment R.

B17: the binding signal was found to be 6.63 enrichment R. The molecule B18 gave a binding signal of 1.16 enrichment R. Next, B19: 0.845 enrichment R; B20: 3.52 enrichment R. The result for B21 reads 0.683 enrichment R; that for B22, 0.594 enrichment R.
